Source: PubChem BioAssay (NCATS)
Records with an inconclusive call do not appear. Active and inactive are the calls of the source. Unless noted, the call rests on the fitted dose curve; in most records, active means well fitted curve in the direction sought with a large enough effect; inconclusive means small, poorly fitted or top-dose-only effect, or another doubt; inactive means no such curve, though single readings can be large; an effect the other way counts as inactive or inconclusive.

What was measured:
[1] = AP1 Signaling Pathway (AID 357; active means well fitted curve in either direction with a large enough effect, not every such curve was filed as active;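 further: ME-180 reporter cells stimulated with EGF at its EC50 level; on the % scale 0 is the no-effect control and ±100 the full control effect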); conditions: ME-180 (cervical carcinoma) AP-1-bla reporter, EGF-induced, beta-lactamase ratio, 5 h; at 7.69 µM (top of the series) unless noted
Method in brief: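 Cells are seeded overnight, exposed to compound titrations and an EC50 level of EGF for 5 hours at 37 °C, then loaded with CCF4 dye for 2.5 hours. Beta-lactamase activity under the AP-1 element is read as a blue/green ratio.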

[2] = NFAT Signaling Pathway (AID 444; active means well fitted curve in either direction with a large enough effect, not every such curve was filed as active;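 further: carbachol stimulus at about its EC50 of 1 µM final; on the % scale 0 is the no-effect control and ±100 the full control effect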); conditions: Jurkat NFAT-bla M1, carbachol, beta-lactamase ratio, 5 h; at 7.69 µM (top of the series) unless noted
Method in brief: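 Jurkat cells with NFAT-driven β-lactamase reporter and co-expressed M1 receptor, stimulated with carbachol (final 1 uM, ~EC50), compound titration, 5 h at 37 °C. CCF4 loaded 1 h at RT; 460/530 nm ratio gave %activity and AC50.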

[3] = Stat Signaling Pathway (AID 446; active means well fitted curve in either direction with a large enough effect, not every such curve was filed as active;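 further: ME-180 cervical cancer cells given 40 pM IL-6 alongside compound; SIE-controlled beta-lactamase reporter measured as 460/530 nm FRET emission ratio; on the % scale 0 is the no-effect control and ±100 the full control effect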)
Method in brief: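 Normalization used AC90 stimulation (300 pM IL-6) and AC90 inhibition (125 nM pan-JAK inhibitor at 40 pM IL-6). The underlying signal is SIE-driven beta-lactamase in ME-180 cells after 5 h IL-6 exposure with compound.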

[4] = target: Glucocorticoid receptor (Homo sapiens) (UniProt P04150); experiment: GR-GFP Redistribution (AID 450;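 active means compounds whose dose series gives a full or clear partial fitted curve of increased nuclear translocation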; further: potency means the concentration at half of the fitted maximal effect); conditions: U2OS GR-GFP nuclear translocation, laser cytometry, 2 h
Chain of Glucocorticoid receptor (Homo sapiens) (P04150 whole entry, looked up, the tested form may be a part): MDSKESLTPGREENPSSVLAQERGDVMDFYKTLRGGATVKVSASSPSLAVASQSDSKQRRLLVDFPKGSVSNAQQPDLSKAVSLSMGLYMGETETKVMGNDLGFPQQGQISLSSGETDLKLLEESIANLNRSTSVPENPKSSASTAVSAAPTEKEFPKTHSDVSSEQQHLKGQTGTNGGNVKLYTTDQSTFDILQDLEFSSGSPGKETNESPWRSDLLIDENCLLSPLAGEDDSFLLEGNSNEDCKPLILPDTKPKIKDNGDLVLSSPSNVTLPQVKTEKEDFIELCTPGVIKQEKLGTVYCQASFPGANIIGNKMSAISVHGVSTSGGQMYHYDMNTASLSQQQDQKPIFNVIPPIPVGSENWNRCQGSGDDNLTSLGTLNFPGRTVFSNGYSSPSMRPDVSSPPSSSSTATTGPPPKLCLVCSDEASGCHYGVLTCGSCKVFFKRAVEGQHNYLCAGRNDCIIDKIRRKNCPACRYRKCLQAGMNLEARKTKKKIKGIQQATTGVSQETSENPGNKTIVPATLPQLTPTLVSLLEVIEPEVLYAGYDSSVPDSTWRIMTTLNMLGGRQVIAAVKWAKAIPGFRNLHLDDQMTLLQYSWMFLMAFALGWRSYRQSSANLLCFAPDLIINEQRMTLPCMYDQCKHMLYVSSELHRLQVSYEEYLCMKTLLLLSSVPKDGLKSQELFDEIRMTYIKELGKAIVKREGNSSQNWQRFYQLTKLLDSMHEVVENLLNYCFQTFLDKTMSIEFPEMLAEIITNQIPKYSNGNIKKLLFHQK

[5] = target: Glucocorticoid receptor (Homo sapiens) (UniProt P04150); experiment: GR-EFC Redistribution (AID 451; calls by dose curve; further: potency means the concentration at half of the fitted maximal effect); conditions: CHO-K1 GR-EFC translocation, beta-gal luminescence, 2 h
Method in brief: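 CHO-K1 cells expressing nuclear EA and GR-ED fragments of b-gal; compounds titrated up to 46 uM final, 2 h at 37 C. GR nuclear translocation read as complemented b-gal luminescence after 1 h RT detection.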

[6] = target: Mitogen-activated protein kinase 10 (Mus musculus) (UniProt Q61831); experiment: JNK3 AlphaScreen Assay (AID 530; active means well fitted curve in either direction with a large enough effect, not every such curve was filed as active;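 further: kinase came from lysate of stimulated human HepG2 cells; signal reports phosphorylation of biotinylated GST-cJun 1-79 at Ser73 with 10 µM ATP; on the % scale 0 is the no-effect control and ±100 the full control effect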)
Method in brief: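 HepG2 lysate (IL-1b/TNFa pre-activated) + biotin-GST-cJun 1-79 + anti-pSer73 cJun; cpd titration, 15 min RT; ATP 10 uM start; Tris pH 7.6, MgCl2, DTT, vanadate; beads in EDTA buffer; AlphaScreen.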

[7] = target: 3',5'-cyclic-AMP phosphodiesterase 4B (Homo sapiens) (UniProt Q07343); experiment: qHTS Assay for Inhibitors of PDE-IV (AID 607; active means well fitted activation curve with a large enough effect in the main read-out, with a control signal flat, not every such curve was filed as active; further: % of control where 0% means no effect)
Chain of 3',5'-cyclic-AMP phosphodiesterase 4B (Homo sapiens) (Q07343 whole entry, looked up): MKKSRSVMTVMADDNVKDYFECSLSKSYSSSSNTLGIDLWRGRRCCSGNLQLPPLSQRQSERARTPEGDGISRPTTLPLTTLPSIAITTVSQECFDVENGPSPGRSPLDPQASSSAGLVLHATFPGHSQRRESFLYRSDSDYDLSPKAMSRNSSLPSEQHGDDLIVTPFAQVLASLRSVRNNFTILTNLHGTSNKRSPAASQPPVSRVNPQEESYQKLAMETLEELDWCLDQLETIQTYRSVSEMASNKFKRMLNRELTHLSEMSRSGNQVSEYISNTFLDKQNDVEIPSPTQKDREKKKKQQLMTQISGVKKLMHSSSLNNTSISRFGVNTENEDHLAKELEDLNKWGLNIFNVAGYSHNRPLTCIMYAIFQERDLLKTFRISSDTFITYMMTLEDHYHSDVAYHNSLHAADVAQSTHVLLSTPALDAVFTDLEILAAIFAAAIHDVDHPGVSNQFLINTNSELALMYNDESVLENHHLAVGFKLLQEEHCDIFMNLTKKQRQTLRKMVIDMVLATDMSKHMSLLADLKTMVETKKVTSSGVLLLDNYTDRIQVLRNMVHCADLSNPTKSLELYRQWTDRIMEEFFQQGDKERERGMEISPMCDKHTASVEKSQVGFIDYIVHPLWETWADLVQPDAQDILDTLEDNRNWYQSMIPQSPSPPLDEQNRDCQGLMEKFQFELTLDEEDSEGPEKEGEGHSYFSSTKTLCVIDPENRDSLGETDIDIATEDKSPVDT
Method in brief: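 HEK293 ACTOne cells with CNG channel (1000/well), endogenous PDE4; membrane potential dye, compounds up to 22.9 uM final. Fluorescence Ex 535/Em 590; RO 20-1724 (100 uM final) as reference.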

[8] = target: Cytochrome P450 3A4 (Homo sapiens) (UniProt P08684); experiment: qHTS Assay for Activators of Cytochrome P450 3A4 (AID 885); further: nearly all actives have a fitted effect of over 65% in size
Chain of Cytochrome P450 3A4 (Homo sapiens) (P08684 whole entry, looked up): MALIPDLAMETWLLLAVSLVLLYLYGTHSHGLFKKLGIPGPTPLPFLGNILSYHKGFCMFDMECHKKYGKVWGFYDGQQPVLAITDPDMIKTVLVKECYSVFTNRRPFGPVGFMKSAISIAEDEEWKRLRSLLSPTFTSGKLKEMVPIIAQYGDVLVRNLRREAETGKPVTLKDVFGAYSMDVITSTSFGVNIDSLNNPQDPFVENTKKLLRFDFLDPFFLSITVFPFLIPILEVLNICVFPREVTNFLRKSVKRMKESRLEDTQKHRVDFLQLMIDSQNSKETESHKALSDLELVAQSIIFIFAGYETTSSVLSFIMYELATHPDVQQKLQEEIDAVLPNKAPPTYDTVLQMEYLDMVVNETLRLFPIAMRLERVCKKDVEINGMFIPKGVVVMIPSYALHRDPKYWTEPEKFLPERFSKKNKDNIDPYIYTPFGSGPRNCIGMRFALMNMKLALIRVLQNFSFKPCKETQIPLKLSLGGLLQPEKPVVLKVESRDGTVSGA
Method in brief: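 Human CYP3A4 dealkylates Luciferin-PPXE to luciferin, which luciferase detection converts to light. Substrate was at its KM (25uM), buffer 200mM KPO4, reaction 60 min at RT.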

[9] = target: Cytochrome P450 2C19 (Homo sapiens) (UniProt P33261); experiment: qHTS Assay for Inhibitors and Substrates of Cytochrome P450 2C19 (AID 899); further: potency means the concentration at half of the fitted maximal effect; nearly all actives have a fitted effect of over 60% in size
Chain of Cytochrome P450 2C19 (Homo sapiens) (P33261 whole entry, looked up): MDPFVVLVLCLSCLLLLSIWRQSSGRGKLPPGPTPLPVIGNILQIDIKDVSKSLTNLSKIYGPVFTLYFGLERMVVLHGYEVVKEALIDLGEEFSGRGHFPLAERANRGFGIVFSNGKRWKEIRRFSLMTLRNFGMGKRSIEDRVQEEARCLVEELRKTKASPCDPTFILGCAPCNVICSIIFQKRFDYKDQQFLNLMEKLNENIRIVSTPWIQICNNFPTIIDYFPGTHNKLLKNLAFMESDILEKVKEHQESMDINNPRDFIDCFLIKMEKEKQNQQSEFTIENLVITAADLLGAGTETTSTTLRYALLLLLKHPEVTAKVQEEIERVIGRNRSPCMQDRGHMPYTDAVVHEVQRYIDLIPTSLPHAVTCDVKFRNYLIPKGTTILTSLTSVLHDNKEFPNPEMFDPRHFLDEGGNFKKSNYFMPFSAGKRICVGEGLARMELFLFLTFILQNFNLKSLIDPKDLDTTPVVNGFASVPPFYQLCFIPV
Method in brief: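 5 nM human CYP2C19 with 10uM Luciferin-H EGE (at KM) in 50mM KPO4, compound preincubated 10 min at 37C, then NADPH regeneration for 60 min at 37C. Luciferin read by luminescence after detection reagent; normalized to 57uM ketoconazole as full inhibition.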

[10] = target: Dual specificity protein kinase CLK4 (Homo sapiens) (UniProt Q9HAZ1); experiment: qHTS Assay for Inhibitors of CDC-like Kinase 4 (Kinase-Glo Assay) (AID 1770); further: potency means the concentration at half of the fitted maximal effect; nearly all actives have a fitted effect of over 65% in size
Chain of Dual specificity protein kinase CLK4 (Homo sapiens) (Q9HAZ1 whole entry, looked up): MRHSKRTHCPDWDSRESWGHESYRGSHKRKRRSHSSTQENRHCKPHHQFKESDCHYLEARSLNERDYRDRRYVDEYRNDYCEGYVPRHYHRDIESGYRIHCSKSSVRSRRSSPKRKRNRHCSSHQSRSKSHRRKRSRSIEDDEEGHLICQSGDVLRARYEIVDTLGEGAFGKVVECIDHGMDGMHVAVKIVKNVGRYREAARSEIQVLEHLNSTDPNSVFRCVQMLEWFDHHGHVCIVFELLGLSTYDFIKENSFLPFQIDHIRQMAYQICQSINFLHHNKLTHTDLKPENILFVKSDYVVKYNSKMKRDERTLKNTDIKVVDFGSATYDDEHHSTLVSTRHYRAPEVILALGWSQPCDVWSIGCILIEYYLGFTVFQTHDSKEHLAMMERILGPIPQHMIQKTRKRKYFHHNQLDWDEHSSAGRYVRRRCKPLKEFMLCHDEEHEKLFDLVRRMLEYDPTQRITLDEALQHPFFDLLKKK
Method in brief: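 25 nM Clk4 with 100 uM RS repeat peptide and 1 uM ATP (final) in Tris pH7.5, 10 mM MgCl2, 4.5 h at room temperature. Remaining ATP measured by Kinase-Glo luciferase luminescence.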

[11] = target: Dual specificity protein kinase CLK4 (Homo sapiens) (UniProt Q9HAZ1); experiment: qHTS Assay for Inhibitors of CDC-like Kinase 4 (ADP-Glo Assay) (AID 1771); further: potency means the concentration at half of the fitted maximal effect; nearly all actives have a fitted effect of over 70% in size
Method in brief: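 25 nM Clk4, 100 uM RS peptide, 1 uM ATP (final); 2 mM MgCl2, 0.5 mM EGTA, 2.5 mM DTT, 0.01% Triton X-100; 1 hr RT. ADP-Glo readout: ATP depletion 45 min, conversion/luciferase 30 min, luminescence.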

[12] = target: Lysosomal acid glucosylceramidase (Homo sapiens) (UniProt P04062); experiment: Glucocerebrosidase-p2 (AID 348; in the data active means potency below about 10 µM; further: potency means the concentration at half of the fitted maximal effect); conditions: purified GBA, blue fluorogenic substrate, 40 min
Chain of Lysosomal acid glucosylceramidase (Homo sapiens) (P04062 whole entry, looked up): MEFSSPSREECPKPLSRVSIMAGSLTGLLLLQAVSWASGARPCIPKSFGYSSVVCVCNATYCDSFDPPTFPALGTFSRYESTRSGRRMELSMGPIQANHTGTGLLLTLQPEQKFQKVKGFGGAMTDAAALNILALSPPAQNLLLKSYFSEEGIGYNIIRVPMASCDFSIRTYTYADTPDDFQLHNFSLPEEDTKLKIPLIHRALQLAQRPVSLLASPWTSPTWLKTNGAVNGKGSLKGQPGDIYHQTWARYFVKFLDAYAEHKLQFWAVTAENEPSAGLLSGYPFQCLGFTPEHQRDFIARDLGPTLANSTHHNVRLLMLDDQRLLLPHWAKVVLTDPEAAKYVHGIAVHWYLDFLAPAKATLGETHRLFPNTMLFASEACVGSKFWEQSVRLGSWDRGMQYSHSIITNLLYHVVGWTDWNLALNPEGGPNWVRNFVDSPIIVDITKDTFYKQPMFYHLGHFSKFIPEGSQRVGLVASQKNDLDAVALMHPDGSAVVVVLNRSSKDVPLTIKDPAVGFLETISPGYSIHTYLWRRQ
Method in brief: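 Normal human glucocerebrosidase (0.2 nM) with blue fluorogenic substrate (80 uM final) in citrate/phosphate pH 5.9 with 10mM sodium taurocholate, 0.01% tween-20; 40 min RT, NaOH/glycine stop; fluorescence Ex 365/Em 440; AC50 from a titration from 0.6 nM upwards.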

[13] = target: Cytochrome P450 1A2 (Homo sapiens) (UniProt P05177); experiment: p450-cyp1a2 (AID 410; calls by dose curve; further: potency means the concentration at half of the fitted maximal effect)
Chain of Cytochrome P450 1A2 (Homo sapiens) (P05177 whole entry, looked up): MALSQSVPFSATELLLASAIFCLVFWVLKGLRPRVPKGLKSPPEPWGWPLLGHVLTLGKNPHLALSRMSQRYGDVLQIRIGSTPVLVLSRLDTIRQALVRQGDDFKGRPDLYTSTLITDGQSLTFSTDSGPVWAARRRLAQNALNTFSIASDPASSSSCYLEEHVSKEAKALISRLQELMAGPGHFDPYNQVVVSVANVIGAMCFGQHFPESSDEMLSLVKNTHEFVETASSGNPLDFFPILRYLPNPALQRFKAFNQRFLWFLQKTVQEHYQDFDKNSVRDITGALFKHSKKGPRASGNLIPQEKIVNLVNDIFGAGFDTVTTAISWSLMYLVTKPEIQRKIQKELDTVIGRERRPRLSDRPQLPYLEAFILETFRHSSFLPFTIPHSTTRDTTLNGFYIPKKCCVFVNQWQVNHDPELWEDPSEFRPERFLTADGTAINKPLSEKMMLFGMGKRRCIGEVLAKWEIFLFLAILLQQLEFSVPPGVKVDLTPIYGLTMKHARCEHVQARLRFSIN
Method in brief: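 20nM CYP1A2, 100uM Luciferin-ME (=Km), 100mM KPO4; cpd 10 min RT; +NADPH regen, 60 min RT; stop/detect 20 min; luminescence. Normalized to furafylline 57 uM = full inhibition.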

[14] = target: Cytochrome P450 3A4 (Homo sapiens) (UniProt P08684); experiment: qHTS Assay for Inhibitors and Substrates of Cytochrome P450 3A4 (AID 884); further: potency means the concentration at half of the fitted maximal effect; nearly all actives have a fitted effect of over 50% in size
Method in brief: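 Luminescent readout of luciferin produced by CYP3A4 (20 nM) dealkylation of Luciferin-PPXE, 25 uM (its KM). NADPH-driven reaction ran 60 min at RT after 10 min compound preincubation; data scaled to 57 uM ketoconazole as 100% inhibition.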

[15] = target: Ubiquitin carboxyl-terminal hydrolase 1 (Homo sapiens) (UniProt O94782); experiment: Inhibitors of USP1/UAF1: Pilot qHTS (AID 504865);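 further: rhodamine fluorescence freed from ubiquitin-rhodamine substrate followed over time; top concentration of the series differs between compounds; on the % scale 0 is the no-effect control and ±100 the full control effect; nearly all actives have a fitted effect of over 35% in size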
Chain of Ubiquitin carboxyl-terminal hydrolase 1 (Homo sapiens) (O94782 whole entry, looked up): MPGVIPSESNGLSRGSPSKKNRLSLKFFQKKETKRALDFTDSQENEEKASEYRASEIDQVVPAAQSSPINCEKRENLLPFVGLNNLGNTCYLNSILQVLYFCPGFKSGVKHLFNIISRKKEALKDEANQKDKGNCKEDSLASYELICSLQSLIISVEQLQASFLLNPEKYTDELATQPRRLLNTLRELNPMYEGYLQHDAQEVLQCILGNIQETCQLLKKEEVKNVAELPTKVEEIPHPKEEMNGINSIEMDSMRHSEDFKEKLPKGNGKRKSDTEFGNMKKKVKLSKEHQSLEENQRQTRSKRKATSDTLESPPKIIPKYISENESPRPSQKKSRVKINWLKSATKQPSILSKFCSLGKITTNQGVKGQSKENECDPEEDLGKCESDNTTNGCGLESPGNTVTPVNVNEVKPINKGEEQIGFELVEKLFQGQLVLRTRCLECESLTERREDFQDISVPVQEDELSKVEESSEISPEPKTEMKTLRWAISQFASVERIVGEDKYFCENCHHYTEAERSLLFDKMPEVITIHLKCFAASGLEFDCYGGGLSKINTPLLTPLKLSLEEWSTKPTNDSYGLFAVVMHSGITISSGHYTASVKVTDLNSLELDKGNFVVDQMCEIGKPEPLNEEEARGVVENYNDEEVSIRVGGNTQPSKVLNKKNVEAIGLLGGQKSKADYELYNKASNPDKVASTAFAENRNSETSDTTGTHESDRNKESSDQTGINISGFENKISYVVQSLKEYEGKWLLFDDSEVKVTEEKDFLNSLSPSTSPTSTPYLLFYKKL
Method in brief: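 USP1/UAF1 complex at 1 nM preincubated 15 min at room temperature with compound, then Ub-Rho substrate added at 150 nM final. Fluorescence (480/540 nm) read kinetically in 50 mM HEPES pH 7.8, 0.5 mM EDTA, 1 mM TCEP, 0.1 mg/ml BSA, 0.01% Tween-20.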

[16] = target: Dual specificity protein kinase CLK4 (Homo sapiens) (UniProt Q9HAZ1); experiment: qHTS Assay for Inhibitors of CDC-like Kinase 4 (ADP-FP Assay) (AID 1795); further: potency means the concentration at half of the fitted maximal effect; nearly all actives have a fitted effect of over 60% in size
Method in brief: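 Recombinant Clk4 (6.25 nM) phosphorylated 100 uM RS repeat peptide with 1 uM ATP in 25 mM Tris pH 7.5, 10 mM MgCl2, 0.5 mM EGTA, 2.5 mM DTT, 0.01% Triton X-100 for 1 h. ADP was detected by Transcreener ADP2 competitive fluorescence polarization after 30 min at room temperature.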

[17] = target: Cytochrome P450 2D6 (Homo sapiens) (UniProt P10635); experiment: qHTS Assay for Inhibitors and Substrates of Cytochrome P450 2D6 (AID 891); further: potency means the concentration at half of the fitted maximal effect; nearly all actives have a fitted effect of over 60% in size
Method in brief: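 Luminescent read-out of luciferin formed by 5 nM human CYP2D6 demethylating 30 uM Luciferin-ME EGE (Km level) over 60 min at room temperature after NADPH regeneration addition. Data normalized to full inhibition by 1.43 uM quinidine.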

CN(C)c1ccc(-c2nccc(Nc3ccc(F)cc3)n2)cc1
inactive: activity change, negative = inhibition [1] -4.1% | activity change, negative = inhibition [2] -29.4% | outcome [3] | Potency [4] > 46 µM | Potency [5] > 46 µM | Potency [6] | Potency [7] | outcome [8]
active: Potency [9] 3.16 µM | Potency [10] 17.8 µM | Potency [11] 14.1 µM

COc1ccccc1CNc1ccnc(-c2cccc(NS(C)(=O)=O)c2)n1
inactive: Potency [12] > 11.4 µM | activity change, negative = inhibition [1] -17.8% | activity change, negative = inhibition [2] 2.18% | outcome [3] | Potency [4] > 46 µM | Potency [5] > 46 µM | Potency [6] | Potency [7]
active: Potency [10] 28.2 µM | Potency [11] 25.1 µM

COc1ccc2[nH]cc(CCNc3cc(-c4cccc(C#N)c4)ncn3)c2c1
inactive: Potency [12] > 11.4 µM | activity change, negative = inhibition [1] -15.9% | Potency [4] > 46 µM | Potency [5] > 46 µM | Potency [6] | Potency [7] | outcome [8] | Potency [15]
active: Potency [13] 0.794 µM | Potency [14] 3.98 µM | Potency [9] 7.94 µM | Potency [10] 25.1 µM | Potency [11] 31.6 µM

CN(Cc1ccco1)c1ncnc2ccc(-c3cccc(NS(C)(=O)=O)c3)cc12
inactive: Potency [12] > 11.4 µM | activity change, negative = inhibition [2] 14.3% | outcome [3] | Potency [4] > 46 µM | Potency [5] > 46 µM | Potency [6] | outcome [8] | Potency [15]
active: Potency [13] 0.398 µM | Potency [14] 5.01 µM | Potency [9] 7.94 µM | Potency [10] 7.08 µM | Potency [11] 7.94 µM | Potency [16] 7.94 µM

COc1ccccc1CNc1ccnc(-c2cccnc2)n1
active: Potency [10] 28.2 µM | Potency [11] 28.2 µM
inactive: Potency [12] > 11.4 µM | activity change, negative = inhibition [1] -7.12% | activity change, negative = inhibition [2] -4.87% | outcome [3] | Potency [4] > 46 µM | Potency [5] > 46 µM | Potency [6] | Potency [7] | Potency [15]

COc1ccccc1CNc1ncnc2ccc(-c3cccc(NS(C)(=O)=O)c3)cc12
active: Potency [13] 3.98 µM | Potency [14] 3.16 µM | Potency [10] 11.2 µM | Potency [11] 14.1 µM | Potency [16] 7.08 µM
inactive: Potency [12] > 11.4 µM | activity change, negative = inhibition [2] 24.7% | outcome [3] | Potency [4] > 46 µM | Potency [6] | outcome [8] | Potency [15]

CN(C)c1ccc(-c2nccc(NCc3cccs3)n2)cc1
active: Potency [13] 0.398 µM | Potency [17] 0.126 µM | Potency [10] 8.91 µM | Potency [11] 5.62 µM
inactive: activity change, negative = inhibition [1] -18.4% | outcome [3] | Potency [4] > 46 µM | Potency [5] > 46 µM | Potency [6] | outcome [8] | Potency [15]
